# Screening results as filed in PubChem BioAssay.
# Lamin A splicing – modulators of lamin A splicing. 200,000 compounds, 0.01% hits. AID 1487. HeLa LMNA splicing GFP/RFP minigene ratio, 48 h. Potency, µM (series often up to 46.1 µM), for the others: at the highest dose ratio change, negative = inhibition, usual class: inhibitors; active = well fitted inhibition curve with a large enough effect in the signal ratio, with a control signal flat, not every such curve was filed as active; inconclusive = small, poorly fitted or top-dose-only effect, or effect the other way, or a change in a side signal; the % refers to the signal ratio; also: % is scaled to controls: 0 for no effect and ±100 for the full control effect
#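 S3 HeLa stable clones carrying a lamin A-EGFP splicing minigene plus DsRed2 were seeded at 600 cells/well in Opti-MEM with 2% FBS, pin-dosed and incubated 48 h at 37°C. Acumen cytometry (488 nm) gave the GFP/RFP total-intensity ratio.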
# HttQ103 aggreg – reduces HttQ103-GFP aggregates in PC12 cells. Potency, µM (top dose mostly 46.1 µM), for inactives: top-dose activity change, negative = inhibition, most hits filed as inhibitors. PC12 HttQ103-GFP aggregates, Acumen cytometry, 40 h. 220,000 compounds, 1.1% hits; also: % is scaled to controls: 0 for no effect and ±100 for the full control effect; nearly all actives have a fitted effect of over 60% in size
#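 PC12 cells with ecdysone-inducible HTT exon1 Q103-GFP, induced by 100 nM tebufenozide, given compounds in a concentration series. GFP aggregates (1–25 um, 6 SD above background) counted in lysates by laser-scanning cytometry, 488 nm excitation.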
# HPGD block – inhibitors of human 15-hydroxyprostaglandin dehydrogenase (HPGD); P15428; purified HPGD, NADH fluorescence kinetic, PGE2 substrate; Potency, µM, inactives show at the top dose activity change, negative = inhibition, usual class: inhibitors; 150,000 compounds, 4.3% hits; AID 894; active = well fitted inhibition curve with a large enough effect, not every such curve was filed as active; inconclusive = small, poorly fitted or top-dose-only effect, or another doubt; inactive = no such curve, though single readings can be large or run the other way; also: % is scaled to controls: 0 for no effect and ±100 for the full control effect
#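 NADH formation kinetics: reaction with 30 uM PGE2 and 1 mM NAD+ (final), 20 nM enzyme, Tris-HCl pH 8 with Tween 20, after 15 min compound preincubation at room temperature. Fluorescence change, last versus first of five reads.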
# HTT ATP protect – protects HTT-Q103 PC12 cells, measured by ATP. PC12 HTT-Q103 induced, cytoprotection, ATP luminescence, 40 h. Potency, µM (top dose mostly 56.4 µM), for the others: cytoprotection (ATP increase), hits mostly activators. 230,000 compounds, 0.14% hits; also: % of control where 0% means no effect; nearly all actives have a fitted effect of over 45% in size
#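 Compounds were screened for protection of PC12 cells against cell death after tebufenozide induction (100 nM final) of mutant Huntingtin exon 1 (Q103) fused to GFP.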
# ALDH1A1 block – inhibitors of human aldehyde dehydrogenase 1A1; P00352; Purified ALDH1A1, NADH fluorescence, propionaldehyde substrate; Potency, µM (doses to about 75.3 µM), for the others: top-dose activity, negative = inhibition, most hits filed as inhibitors; 220,000 compounds, 7.3% hits; active = well fitted inhibition curve with a large enough effect, not every such curve was filed as active; inconclusive = small, poorly fitted or top-dose-only effect, or another doubt; inactive = no such curve, though single readings can be large or run the other way;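 also: plate controls were no enzyme wells and a reference inhibitor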
# Target sequence (P00352 whole entry, looked up): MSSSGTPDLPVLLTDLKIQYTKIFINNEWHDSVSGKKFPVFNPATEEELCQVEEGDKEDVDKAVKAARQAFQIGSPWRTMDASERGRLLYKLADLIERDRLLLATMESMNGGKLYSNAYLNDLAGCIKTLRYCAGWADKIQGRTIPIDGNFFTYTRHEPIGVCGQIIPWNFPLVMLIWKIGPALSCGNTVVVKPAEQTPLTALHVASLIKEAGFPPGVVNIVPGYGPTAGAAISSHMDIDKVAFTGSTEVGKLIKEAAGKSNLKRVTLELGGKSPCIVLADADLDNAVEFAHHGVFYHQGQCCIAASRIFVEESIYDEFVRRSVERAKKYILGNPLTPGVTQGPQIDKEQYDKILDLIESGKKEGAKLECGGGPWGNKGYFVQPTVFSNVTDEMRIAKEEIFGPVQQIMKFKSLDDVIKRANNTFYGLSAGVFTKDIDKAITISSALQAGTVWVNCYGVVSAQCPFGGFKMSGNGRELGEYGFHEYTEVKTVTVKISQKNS
# * = called active by the depositor; ? = inconclusive; . = not tested or not shown; [ ] = dose if it differs, or a comment. The list is not random: actives were taken first. Their share in the collection is about 8.8%. Unless noted, calls follow the shape of the dose curve; as a rule, active = well fitted curve in the direction sought with a large enough effect; inconclusive = small, poorly fitted or top-dose-only effect, or another doubt; inactive = no such curve, though single readings can be large; an effect the other way counts as inactive or inconclusive. Potency is read from the fitted curve at half-maximal effect.
SMILES,Lamin A splicing,HttQ103 aggreg,HPGD block,HTT ATP protect,ALDH1A1 block
c1coc(C2Nc3cccc4cccc(c34)N2)c1,19%,-9%,?,-20%,25µM*
CCN1C(=O)C(CC(=O)Nc2ccc(Br)cc2)N(CCCc2ccccc2)C1=S (configuration not stated),?,?,-5%,-83%,13µM*
S=c1[nH]nc(COc2ccccc2)n1/N=C/c1cccnc1,-4%,17%,14µM*,14%[0.074 µM],-13%
CC(=O)c1cc(-c2ccc(F)cc2)n(CCC(=O)NCc2ccc(C)cc2)c1C,-11%[46 µM],.,.,.,.
Cc1ccc(-c2nc(NC(=O)CSc3cc(C)c4ccccc4n3)ns2)cc1,-4%,20%,13µM*,.,7%
COc1ccccc1Cn1nnc2c(=O)[nH]c(C3CCN(C(=O)c4ccc(F)cc4)CC3)nc21,14%,4%,11µM*,-15%,-3%
NC(=S)NCCCC(N)C(=O)O (configuration not stated),7%,.,-25%,.,2.5µM*
COC(=O)c1nnc(SC)nc1C(=O)OC,.,.,-3%,.,2%
COc1cc(C=O)ccc1OS(=O)(=O)c1ccc(NC(C)=O)cc1,-1%,9%,-24%,12%[0.074 µM],?
NC(=O)c1ccc(-n2nnnc2SCc2ccc(F)cc2)cc1,14%,-4%,-14%,10%[1.9 µM],-6%
COCCCNC(=S)NCCc1ccc(F)cc1,.,3%,.,-20%,6%
N#C/C(=C\c1ccccc1[N+](=O)[O-])c1nc(C2CC2)cs1,-11%,2%,-27%,-1%[10 µM],10µM*
Cc1c(/C=N/NC(=O)c2ccc(O)cc2)c2ccccn2c1C(=O)c1ccc(F)cc1,?,?,-8%,5%[10 µM],0%
COc1ccccc1NCc1ccc([N+](=O)[O-])s1,9%,0%,-10%,.,14µM*
CC(C)OC(=S)N/C(=N\S(=O)(=O)c1ccccc1)c1ccccc1,-5%,14%,?,3%[10 µM],11µM*
CCOc1ccc(S(=O)(=O)Nc2ccc(S(=O)(=O)N3CCCC3)cc2)cc1,-11%,-4%,-7%,-20%,3.2µM*
O=C(COc1ccc(F)cc1)Nc1ccccc1OCc1cc(=O)n2ccccc2n1,2%[46 µM],.,.,.,.
COc1ccc(-n2cnc(N)c2C(=O)c2cccc([N+](=O)[O-])c2)cc1,?,8.9µM*,-11%,10%[10 µM],-4%
Clc1cccc(Cl)c1CNC1CCCC1,9%,0.11µM*,-12%,-8%,-7%
Cc1nc(NCCO)c2nnn(Cc3ccccc3F)c2n1,-3%,-12%,2%,-7%[10 µM],?
COc1ccc(Nc2ncnc3c2cnn3Cc2ccccc2)cc1,?,-26%,22µM*,-8%[10 µM],8.9µM*
Nc1nc(N)c2nc(-c3ccccc3)c(N)nc2n1,?,4%,?,-93%,?
COc1ccc(CCN2CC(C#N)=C3c4cc(OC)c(OC)cc4CCN3C2)cc1OC,-5%,?,7.1µM*,-59%,?
CCCCCCC1=Cc2cc(OC)c(OC)cc2C(C(C(C)=O)C(=O)OC)O1 (configuration not stated),.,.,.,-37%[10 µM],10%[13.5 µM]
Cc1cccc(-c2nnc3sc(-c4ccccc4C)nn23)c1,?,11µM*,-25%,-31%[0.074 µM],-8%
SMILES,Lamin A splicing,HttQ103 aggreg,HPGD block,HTT ATP protect,ALDH1A1 block
COC(=O)C1C(c2ccc(N(C)C)cc2)C(C(=O)OC)S(=O)(=O)CS1(=O)=O (configuration not stated),.,-9%[9.22 µM],.,-31%,10µM*
CCOC(=O)COc1ccc(Br)cc1/C=C\c1[nH]c(=O)[nH]c(=O)c1[N+](=O)[O-],?,-11%,16µM*,-38%[0.074 µM],?
COC(=O)c1cc2c(N)c(C(=O)c3ccccc3)sc2nc1C(OC)OC,.,10%[9.22 µM],.,12%[10 µM],.
COc1ccccc1N1CCN(/N=C/C=C\c2ccccc2[N+](=O)[O-])CC1,?,-24%,.,-27%,?
N#Cc1c(Cl)nsc1NC(=O)c1ccccc1,.,4µM*,.,-108%,?
Cc1ccccc1CN1CCCN(CC(=O)Nc2c(C)cccc2C)S1(=O)=O,-4%[46 µM],.,.,.,.
Cc1nc(-n2nc(C)c(CCC(C)C)c2C)sc1C(=O)Nc1cccc(Cl)c1C,5%[46 µM],.,.,.,.
CCOC(=O)c1cc(-c2ccco2)nn1-c1ccc(C)cc1,-22%[46 µM],18%,.,-42%,14µM*
O=c1c(-c2ccc(F)cc2)[n+]([O-])c2ccccc2n1OCc1ccccn1,.,25%[9.22 µM],.,-13%,2%
CCN1C(=O)C(C(=O)c2ccccc2)SC1=S (configuration not stated),-19%[46 µM],-9%,.,-32%,7.5µM*
Cc1cc(C)n(C(=O)COc2ccc(Cl)cc2Cl)n1,-11%,-9%,-10%,14%[10 µM],4%
Brc1ccc([C@H]2CN3CCSC3=N2)cc1,?,.,-20%,-1%[1.9 µM],17%
CCCCN(Cc1ccccc1)C(=O)C1CCCN(S(=O)(=O)c2cnc[nH]2)C1 (configuration not stated),0%,2%,-6%,1%,14µM*
Cc1cccc2cc(C(c3nnnn3CC3CCCO3)N3CCCC4(CCCCC4)C3)c(=O)[nH]c12 (configuration not stated),-8%,-17%,-11%,-16%,?
CCC(C)NC(=O)c1ccc(CSc2nc3ccncc3n2Cc2ccc(F)cc2)cc1 (configuration not stated),-8%,-9%,?,.,-14%
CCCn1c2c(c(O)c(C(=O)Nc3ncccc3O)c1=O)CCCC2,?,13µM*,.,-12%,5.6µM*
O=c1cc(N2CCc3ccccc3C2)[nH]c(=O)n1-c1ccccc1Cl,-9%,-2%,-15%,31%[10 µM],6.3µM*
CCN1C(=O)C(CC(=O)Nc2ccc(OC)cc2)N(Cc2ccc(OC)c(OC)c2)C1=S (configuration not stated),.,-10%[9.22 µM],.,13%[10 µM],.
CC(C)OCCCn1c(SCC(=O)Nc2ccc(F)cc2)nc2c(sc3ccccc32)c1=O,-8%[46 µM],.,.,.,.
O=C(CSc1nc2ccccc2[nH]1)c1ccco1,9%,-8%,-6%,-23%,-7%
Cc1cc(NC(c2cccnc2)c2ccc3cccnc3c2O)no1 (configuration not stated),?,?,-12%,-86%,-1%
Cc1ccccc1Nc1nc(N)nc(CSc2nnnn2C)n1,6%[9.22 µM],-6%,.,-14%,4%
O=C1NCC(c2ccccc2)C1C(=O)N/N=C/c1ccc(Cl)s1 (configuration not stated),9%[46 µM],0.11µM*,.,.,0%
COc1ccc(NC(=O)COC(=O)c2ccc([N+](=O)[O-])o2)cc1Cl,17%[46 µM],13%,.,-16%,22µM*
O=C(O)c1ccc(N2CCCCC2)cc1O,.,-8%[9.22 µM],.,14%[10 µM],.
CC(=O)C1=C(C)OC(N)=C(C#N)C1c1cc2cccc(C)c2nc1Cl (configuration not stated),11%,9%,?,-6%,?
